# Experiments:
# Experiment in all cases: PBM binding z-score (relative to random genomic background probes); higher = stronger binding; sequences stand for … in GC…GCGATTGACAGCGTAGAATGAAGG
# [1] = tested on: FXR:RXRa (NR concentration 270 nM, RXRa partner concentration 90 nM)
# In short: (§1)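 For binding z-scores, the reference was random background probes on custom Agilent 4×180K protein-binding microarrays. These arrays were incubated 1 h with ligand-free nuclear receptor dimers in PBS pH 7.4, 2% milk, 0.02% Triton X-100, 1 mM DTT, 0.2 mg/mL BSA and 0.4 mg/ml salmon testes DNA. Fluorescence was scanned after antibody detection of each partner (one per run) and regression-normalized.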
# [2] = tested on: LXRa:RXRa (NR concentration 270 nM, RXRa partner concentration 90 nM)
# In short: as §1
# [3] = tested on: LXRa homodimer (NR concentration 270 nM)
# In short: as §1
# [4] = tested on: LXRb:RXRa (NR concentration 270 nM, RXRa partner concentration 90 nM)
# In short: as §1
# [5] = tested on: LXRb homodimer (NR concentration 270 nM)
# In short: as §1
# [6] = tested on: PPARa:RXRa (NR concentration 270 nM, RXRa partner concentration 90 nM)
# In short: as §1
# [7] = tested on: PPARg:RXRa (NR concentration 180 nM, RXRa partner concentration 90 nM)
# In short: as §1
# [8] = tested on: PPARg:RXRa 270nM:90nM, anti-RXR (NR concentration 270 nM, RXRa partner concentration 90 nM)
# In short: as §1
# [9] = tested on: PPARg:RXRa 30nM:10nM, anti-RXR (NR concentration 30 nM, RXRa partner concentration 10 nM)
# In short: as §1
# [10] = tested on: PPARg:RXRa 90nM:30nM, anti-RXR (NR concentration 90 nM, RXRa partner concentration 30 nM)
# In short: as §1
# [11] = tested on: PPARg:RXRa DBDmut IVT, anti-RXR (DBD mutation: RXRa K156A/R161A, NR concentration 270 nM, RXRa partner concentration 90 nM)
# In short: as §1
# [12] = tested on: PPARg:RXRa IVT, anti-PPARg (NR concentration 270 nM, RXRa partner concentration 90 nM)
# In short: as §1
# [13] = tested on: PPARg DBDmut:RXRa IVT, anti-PPARg (DBD mutation: PPARg1 K132A/R137A, NR concentration 270 nM, RXRa partner concentration 90 nM)
# In short: as §1
# [14] = tested on: PPARg DBDmut IVT, anti-PPARg (DBD mutation: PPARg1 K132A/R137A, NR concentration 270 nM)
# In short: as §1
# [15] = tested on: PPARg homodimer (NR concentration 180 nM)
# In short: as §1
# [16] = tested on: PXR:RXRa (NR concentration 270 nM, RXRa partner concentration 90 nM)
# In short: as §1
# [17] = tested on: PXR homodimer (NR concentration 270 nM)
# In short: as §1
# [18] = tested on: RARa:RXR (NR concentration 270 nM, RXRa partner concentration 90 nM)
# In short: as §1
# [19] = tested on: RARa homodimer (NR concentration 270 nM)
# In short: as §1
# [20] = tested on: RARb:RXRa (NR concentration 270 nM, RXRa partner concentration 90 nM)
# In short: as §1
Sequence,PBM binding z-score [1],PBM binding z-score [2],PBM binding z-score [3],PBM binding z-score [4],PBM binding z-score [5],PBM binding z-score [6],PBM binding z-score [7],PBM binding z-score [8],PBM binding z-score [9],PBM binding z-score [10],PBM binding z-score [11],PBM binding z-score [12],PBM binding z-score [13],PBM binding z-score [14],PBM binding z-score [15],PBM binding z-score [16],PBM binding z-score [17],PBM binding z-score [18],PBM binding z-score [19],PBM binding z-score [20]
CTCGAAAGGTCGTGCTCACGTGAGTATACCAAAC,5.21,3.95,0.0228,3.69,0.397,5.07,2.9,3.42,0.773,2.12,0.85,1.55,0.551,0.796,1.35,2.86,-0.121,3.31,-0.039,3.92
TAGCCTAGGTCATTCCGGGGCCAGTATAGAAAGC,4.26,3.29,0.811,2.53,1.33,3.21,1.75,2.04,0.233,1.01,1.04,2.62,-0.235,0.258,0.924,2.65,-0.216,3.02,-0.809,3.74
TCATATAGGTAAATGGTAGGTGAAAGTCCGATCT,1.34,1.54,0.813,1.26,0.456,1.8,1.39,3.17,3.85,3.74,4.03,3.04,0.629,0.943,1.37,0.974,0.669,1.43,1.61,0.698
GCCAGTTGGTCAGTAAAAGGTCACACACCGGTCG,3.07,4.03,4.4,3.89,-0.0245,4.36,2.75,4.34,1.84,3.62,0.399,2.44,0.21,0.231,3.78,5.1,1.14,5.76,1.88,4.14
AATACAGGGTCATCGTAGGGCAGAGTACGCACAG,7.54,6.88,2.95,5.07,1.16,5.83,6.94,6.07,2.84,4.96,3.16,4.29,1.4,0.756,3.57,5.4,0.861,5.26,0.97,4.7
TCTGCTAGGTCAGTTTGTCAGCTAACGAGCTGCC,0.772,0.567,-0.461,0.457,0.977,1.03,-0.179,1.12,1.38,1.4,2.1,2.5,0.124,0.15,-0.156,0.322,-0.604,0.454,-0.407,2.72
TTACCAAGATGAGCTGAGGTCGTTGATCCAACTC,0.71,0.408,0.0791,0.458,-0.782,0.853,0.0458,0.511,0.543,0.66,0.238,0.101,-0.000343,-0.456,0.0396,1.87,0.628,1.35,-0.33,0.279
TCGAGTAGGTTAGGGGCTTTCAGAATGGCGTCGA,-0.147,0.172,-0.23,0.6,-0.232,0.524,0.208,1.76,0.813,1.15,2.03,1.11,-0.958,-0.419,0.523,-0.179,-0.00687,-0.485,0.102,0.395
CCTGCTAGGTCCATGGTCAGCTAAAGCAGCTCGC,-0.648,-0.658,-0.744,-0.958,-0.563,-0.447,-0.772,-0.287,-1.2,-0.648,-0.414,-0.603,-1.47,-1.26,-0.704,-0.449,-1,-0.64,-1.05,0.441
CCTCGGAGGACAACAGGAGGTAAGAGCTGCCAGA,0.127,-0.463,-0.208,-0.701,-0.983,-0.345,0.154,-0.624,-0.764,-0.831,-0.141,-0.621,-1.15,-1.44,0.0253,-0.402,-0.651,-0.0361,0.0272,0.846
AGAACGAGCGCACGCTGAGTTGATAGCAGAGTAG,-0.57,-0.901,-0.709,-1.02,-1.26,-1.16,0.302,-0.706,-0.622,-0.45,-0.589,-0.892,-0.82,-1.39,-1.63,-0.74,-0.523,-0.952,-1.05,-1.05
ACTCGGAAGACAAAGGTCAGAGCTACGCCAGTGA,3.29,3.7,1.47,3.28,0.387,4.48,4.43,4.75,2.83,4.83,0.385,1.77,0.488,-0.549,2.44,3.25,0.247,3.84,0.864,4.07
AATACATGGTCACTAGGCCAGAGTAGGTACGAAT,-0.31,-0.00437,-0.0579,-0.301,-0.193,0.587,1.65,1.15,0.153,0.688,1.04,2.74,0.798,1.09,0.338,-0.198,-0.158,-0.153,-0.0326,1.14
CGTCCAAGGTCAAGGGTCAGTGAAGAGATGACGG,7.75,5.84,1.02,5,0.392,6.46,8.85,7.9,6.12,7.94,3.08,5.28,0.202,-0.0608,5,5.97,1.43,8.23,1.5,5.81
TCAAGCAGGCCAGAGGGTCACTCAAGAGGTACGG,1.15,0.997,-0.238,1.22,-1,2.59,1.67,2.69,2.51,2.67,1.38,0.884,-1.19,-1.55,0.379,1.65,-0.357,2.52,-0.42,2.51
ATTTGTAGGTTAGCTGGGGTCATTCAGACTAGGC,4.72,6,4.63,5.23,2.54,5.2,4.29,4.6,2.42,3.79,5.34,5.05,2.63,3.11,4.33,6.6,4.49,5.99,2.49,3.52
CGTCCAAGGTCAATGCTGGGTCAGTGAAAGCATT,6.49,4.95,0.942,3.75,0.628,5.14,3.82,4.53,1.09,3.07,3.06,3.71,-0.934,-0.907,4.17,4.66,1.2,5.52,0.99,5.31
ACTAGTTGATCAGCTGAGGTCACACACAATTCGG,3.31,2.93,1.91,3.51,0.605,3.89,1.6,2.33,0.574,1.42,0.672,2.14,0.806,1.68,2.57,4.97,2.19,4.95,0.417,3.22
TCGAGTAGGTTAGGGGCCTTCAGAATGGCGTCGA,-0.193,-0.323,-0.797,-0.221,-0.986,0.54,0.638,2.19,0.926,2.03,1.32,1.07,-0.729,-0.939,-0.145,-0.478,-0.829,-0.114,-1.13,0.24
CCTAGTTGGTCAAGAGGTCACACACCGGATATGA,5.19,5.02,3.61,4.58,0.768,5.71,5.69,5.36,3.16,4.81,2.07,4.43,0.763,0.00136,3.36,4.96,1.63,5.63,1.6,4.83
ATCTCTAGGTAAAGATAGTTCAGTGAGTGCAAAT,-0.0159,4.06,1.22,0.833,0.569,0.673,0.242,0.661,0.182,0.714,2.29,1.9,0.931,0.67,0.928,3.93,11.4,0.596,0.987,0.924
ATCTCTAGGTAAAAATAGTTCAGTGAATGCAAAT,0.334,4.28,0.864,0.965,0.656,0.534,0.601,0.436,0.563,0.283,1.13,1.46,0.671,1.22,0.455,0.922,1.12,0.59,1.51,0.993
GCTAGTTGGTGAGTAAAAGGTCACACACCGGTCG,3.1,3.92,3.81,3.79,-0.0196,4.55,3.87,5.23,3.09,4.99,0.239,2.74,0.00849,0.663,3.73,4.81,0.986,5.64,0.736,4.05
TTACCAAGGTGAGCTGAGCTCGTTGATCCAACTC,-0.195,-0.544,-0.993,-0.67,-1.3,0.11,-0.393,-0.0625,-0.293,-0.268,0.946,1.2,0.0399,0.147,-0.967,-0.427,-0.854,0.0745,-1.22,0.907
TCTCGGAGGACACGAAGGACAGAGCTTTCCAGAG,0.358,-0.306,-0.452,-0.355,-1.07,-0.0833,0.271,0.836,2.13,1.3,1.14,0.0636,-0.366,-1.09,-0.347,-0.352,-0.367,0.0176,-1.01,1.54
TCTTGTAGATCAAAAGGAGGTTAAGAAAGATCGA,0.895,1.83,0.268,1.37,-0.229,1.81,0.335,2.02,2.91,2.36,1.99,1.45,0.192,0.409,0.066,0.871,0.0133,1.12,0.597,0.428

# From the supplement of paper PMC6555819
